# From PubChem BioAssay (NCI)
# This is part of a sample that, as a whole, favours compounds with a hit. Of some 79,000 tested, about 15% had one in any assay. A number with no mark means an inactive call. The source made the active and inactive calls. No stated cut-off is given here; in the data, active means growth inhibition above about 70%; inactive means the rest.
# Legend:
# [1] = NCI Yeast Anticancer Drug Screen. Data for the rad50 strain (AID 155);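 further: 0% = growth of vehicle-only cultures of the same strain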; conditions: S. cerevisiae rad50 strain growth inhibition, active compounds read high
# In short: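 Relative growth inhibition (compound vs vehicle) was measured in yeast with a defined repair-gene alteration.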
# [2] = NCI Yeast Anticancer Drug Screen. Data for the mec2-1 strain (AID 157); conditions: S. cerevisiae mec2-1 strain, active compounds read high
# In short: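 mec2-1 yeast strain, carrying an alteration in DNA damage repair or cell cycle control, was exposed to compounds; growth inhibition was measured relative to vehicle-treated controls.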
# [3] = NCI Yeast Anticancer Drug Screen. Data for the sgs1 mgt1 strain (AID 161);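 further: 0% = growth of cultures given vehicle only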; conditions: S. cerevisiae sgs1 mgt1 strain, active compounds read high
# In short: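 Yeast cells carrying a defined DNA-repair defect were exposed to test compounds. Growth inhibition was measured relative to vehicle-treated controls.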
# [4] = NCI Yeast Anticancer Drug Screen. Data for the cln2 rad14 strain (AID 165);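 further: 0% = growth equal to vehicle treated cultures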; conditions: S. cerevisiae cln2 rad14 strain, active compounds read high
# In short: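 Yeast carrying cln2 and rad14 alterations (cell cycle control and DNA damage repair) were exposed to compounds. Growth inhibition was measured against vehicle-treated controls.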
# [5] = NCI Yeast Anticancer Drug Screen. Data for the bub3 strain (AID 167); conditions: S. cerevisiae bub3 mutant strain, active compounds read high
# In short: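 Screening used yeast with an engineered genetic alteration affecting cell cycle control. Compound-exposed cultures were compared with vehicle cultures, and reduced growth was taken as inhibition.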
# [6] = NCI Yeast Anticancer Drug Screen. Data for the mlh1 rad18 strain (AID 175); conditions: S. cerevisiae mlh1 rad18 strain growth inhibition, active compounds read high
# In short: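 Growth inhibition of the yeast strain was measured after compound exposure and expressed relative to vehicle-treated controls. The strain carries defined defects in DNA damage repair.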
# [7] = at 5.0 µM (retest, dose inferred, filed as 0.5)
# [8] = at 50.0 µM (retest, dose inferred, filed as 5.0)
SMILES,"growth inhibition [1, 7]","growth inhibition [1, 8]",growth inhibition ([1]; at 50.0 µM),"growth inhibition [2, 7]","growth inhibition [2, 8]",growth inhibition ([2]; at 50.0 µM),"growth inhibition [3, 7]","growth inhibition [3, 8]",growth inhibition ([3]; at 50.0 µM),"growth inhibition [4, 7]","growth inhibition [4, 8]",growth inhibition ([4]; at 50.0 µM),"growth inhibition [5, 7]","growth inhibition [5, 8]",growth inhibition ([5]; at 50.0 µM),"growth inhibition [6, 7]","growth inhibition [6, 8]",growth inhibition ([6]; at 50.0 µM)
Cc1cccc2cc3c(cc12)c(C)cc1ccccc13,-4%,6%,64.4%,-6%,-9%,75.1% (active),-4%,30%,53%,-1%,1%,51%,-22%,-12%,61%,-17%,2%,63.6%
Clc1cccc(N2CCN(c3c4c(nc5ccccc35)CCCCC4)CC2)c1,81% (active),94% (active),93% (active),93% (active),99% (active),95.5% (active),87% (active),96% (active),95.2% (active),28%,89% (active),93.2% (active),73% (active),93% (active),92.1% (active),92% (active),95% (active),93.9% (active)
O=C1C(=O)N(C(=O)c2ccc(Cl)c(Cl)c2)c2ccc(Cl)cc21,-6%,-4%,13.6%,-9%,2%,24.4%,-7%,6%,35.2%,-9%,-20%,10.8%,-6%,56%,91.6% (active),-8%,12%,64%
O=c1cc(CI)oc2ccccc12,34%,99% (active),99.4% (active),57%,99% (active),99.5% (active),46%,99% (active),99.6% (active),20%,100% (active),85.7% (active),45%,99% (active),94% (active),36%,99% (active),99.5% (active)
CN(C)CC/C(=N\Nc1ccc(Cl)cc1)c1ccccc1,98% (active),99% (active),99.2% (active),100% (active),99% (active),98.8% (active),100% (active),99% (active),99% (active),96% (active),99% (active),95.9% (active),98% (active),99% (active),99.6% (active),99% (active),99% (active),98.7% (active)
Cc1ccc(N=C(N)NN=C(c2ccc(Cl)cc2)c2ccc(Cl)cc2)cc1,10%,67%,65.7%,4%,38%,98.5% (active),7%,35%,57.6%,8%,22%,98% (active),6%,24%,97.2% (active),5%,38%,50.3%
CC[N+]1=C(/C=C\c2cc(C)c3cccnc3c2O)C(C)(C)c2ccccc21,0%,98% (active),53.9%,-2%,98% (active),48.7%,-6%,98% (active),48.1%,-4%,98% (active),77% (active),-5%,98% (active),93.2% (active),0%,97% (active),51.7%
O=C(Nc1ccccc1)OCCc1ccc(Br)cc1,-10%,-9%,13.2%,-23%,-31%,23.7%,-1%,-11%,14.4%,1%,-2%,-7.85%,-5%,7%,6.1%,-5%,0%,-3.25%
Cc1ccc(O)c(Cc2ccccc2Cl)c1,-2%,99% (active),99.3% (active),-7%,99% (active),99.3% (active),-4%,98% (active),99.5% (active),-19%,99% (active),99% (active),-13%,99% (active),92.7% (active),-5%,99% (active),99% (active)
O=C1c2ccccc2C(c2ccccc2)(c2ccccc2)N1c1ccccc1,3%,79% (active),97% (active),-1%,80% (active),96.5% (active),28%,90% (active),95.6% (active),18%,69%,91.3% (active),5%,81% (active),95.7% (active),57%,89% (active),95.6% (active)
